Screening results deposited in PubChem by National Center for Advancing Translational Sciences (NCATS).
Many of the other results were omitted from the sample, so hits are more common in it than they were.
DT40 TDP1 no CPT: qHTS for Inhibitors of human tyrosyl-DNA phosphodiesterase 1 (TDP1): qHTS in cells in absence of CPT | DT40 Tdp1-/- hTDP1 cells, no CPT, ATP luminescence, 48 h | Potency, µM (series often up to 46.2 µM), for the others: top-dose activity change, negative = growth inhibition, most hits filed as inhibitors | actives 15% (n = 420,000) | AID 686978, 2013; further: potency means the concentration at half of the fitted maximal effect; nearly all actives have a fitted effect of over 55% in size
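Growth of hTDP1-complemented DT40 Tdp1-knockout cells is measured by ATP luminescence after at least 48 hr compound exposure at 37 °C, with DMSO substituting for the 20 nM CPT used in the parallel screen.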
IL-1B inflam inh: inflammasome signaling inhibition, IL-1 beta readout. THP-1 LPS/ATP IL-1B secretion, AlphaLISA, 16 h; hits give low values. activity change, % at 57.5 µM. actives 4.7% (n = 360,000). AID 743279; in the data active means activity change below about -50%; inconclusive means mostly about -30% to -49%
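Secreted IL-1B measured by AlphaLISA bead assay after 16 h compound exposure of THP-1 cells; compounds (final up to 57.5 uM) added 1 h before LPS (250 ng/mL) and ATP (1.25 mM) stimulation; lower signal means less secretion.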
HT1080-NT tox: kills 2HG-producing HT-1080-NT fibrosarcoma cells; HT-1080-NT fibrosarcoma viability, CellTiter-Glo ATP luminescence, 48 h; Potency, µM (series often up to 46.1 µM), for inactives: top-dose activity, negative = less viability, hits mostly cytotoxic; AID 686970; actives 1.6% (n = 360,000);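 further: NT is the 2HG producing partner of a matched IDH1 knockdown line; potency means the concentration at half of the fitted maximal effect; 0% = DMSO-treated cells and -100% = media-only wells without cells; nearly all actives have a fitted effect of over 55% in size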
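Viability of the 2HG-overproducing fibrosarcoma line after 48 hours of compound exposure at 37 degrees C was determined by luminescence with CellTiter-Glo, and concentration-effect curves were then fitted and categorized.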
12-LOX inh: inhibitors of human 12S-lipoxygenase ALOX12; purified 12hLO, xylenol orange hydroperoxide absorbance; actives 1.1% (n = 580,000); Potency, µM (series often up to 108 µM), inactives show at the highest dose activity change, negative = inhibition, usual class: inhibitors; further: potency means the concentration at half of the fitted maximal effect
Target sequence (P18054 whole entry, looked up): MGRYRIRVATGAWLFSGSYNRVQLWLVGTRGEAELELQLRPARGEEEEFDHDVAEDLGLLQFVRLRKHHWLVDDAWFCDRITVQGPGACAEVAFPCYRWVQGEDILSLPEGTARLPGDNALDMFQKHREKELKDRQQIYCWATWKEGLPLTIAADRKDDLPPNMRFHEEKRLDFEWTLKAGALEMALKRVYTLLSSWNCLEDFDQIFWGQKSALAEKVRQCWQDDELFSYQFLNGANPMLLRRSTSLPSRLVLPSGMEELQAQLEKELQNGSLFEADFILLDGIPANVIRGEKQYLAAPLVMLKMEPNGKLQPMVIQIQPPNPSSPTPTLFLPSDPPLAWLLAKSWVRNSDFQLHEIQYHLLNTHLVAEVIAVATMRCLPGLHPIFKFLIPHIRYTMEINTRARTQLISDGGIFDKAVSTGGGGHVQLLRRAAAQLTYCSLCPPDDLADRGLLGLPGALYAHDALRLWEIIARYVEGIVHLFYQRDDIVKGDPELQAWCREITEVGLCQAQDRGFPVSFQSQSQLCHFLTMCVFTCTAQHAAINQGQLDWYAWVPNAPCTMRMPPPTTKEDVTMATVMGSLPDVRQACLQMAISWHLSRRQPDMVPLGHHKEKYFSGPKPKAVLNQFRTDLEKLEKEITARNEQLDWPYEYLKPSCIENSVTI
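Purified human 12hLO at 150 nM in 25 mM Hepes, 0.01% Triton X-100, pH 7.0, preincubated 15 min at room temperature with compound. Reaction started with 40 uM arachidonic acid, 30 min at room temperature. Hydroperoxide measured by Fe-xylenol orange, 573/405 nm absorbance ratio.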
DT40 TDP1 CPT: DT40-hTDP1 cell growth loss with CPT; chicken DT40 Tdp1-/-;hTDP1 cells + 20 nM CPT, ATP luminescence, 48 h; Potency, µM (highest dose often 46.2 µM), for inactives: top-dose activity change, negative = growth inhibition, most hits filed as inhibitors; actives 12% (n = 420,000); further: potency means the concentration at half of the fitted maximal effect; nearly all actives have a fitted effect of over 55% in size
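Cell growth measured by CellTiter-Glo luminescence after a minimum 48 h, 37 C compound exposure with 20 nM CPT in Tdp1-knockout DT40 cells stably expressing hTDP1, seeded 400/well; qHTS titration format.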
HT1080 IDH1KD tx: HT-1080 IDH1 knockdown cell toxicity (counter line); actives 2% (n = 360,000); HT-1080 IDH1 knockdown viability, ATP luminescence, 48 h; Potency, µM (top dose mostly 46.1 µM), inactives show at the top dose activity, negative = toxicity, hits mostly cytotoxic;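 further: potency means the concentration at half of the fitted maximal effect; 0% = DMSO wells and -100% = cell-free medium wells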
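Luminescent ATP read-out (CellTiter-Glo, 10 min at room temperature) after 48 h compound exposure at 37 °C gave viability of IDH1-knockdown HT-1080 cells. Activity was normalised to DMSO and cell-free wells, then fitted as concentration-response curves.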
Starred values were filed as active, the others as inactive; ! = not active in a repeat; [ ] = remark or other dose. Unless noted, the call rests on the fitted dose curve; in most records, active means well fitted curve in the direction sought with a large enough effect; inconclusive means small, poorly fitted or top-dose-only effect, or another doubt; inactive means no such curve, though single readings can be large; an effect the other way counts as inactive or inconclusive. Unless noted, on the % scale 0 is the no-effect control and ±100 the full control effect.

`O=C(Cc1ccc(CO)cc1)N1CCN(Cc2cn[nH]n2)CC(O)C1` (stereo not drawn) gave 12-LOX inh 98%.
C[C@]12CCC3C(CCC4=CC(O)CC[C@@]43/C=N/O)C1(O)CCC2C1=CC(=O)OC1 (stereo partly drawn) was read as DT40 TDP1 no CPT inconclusive, IL-1B inflam inh -71*, HT1080-NT tox 3.3µM*, 12-LOX inh 0%, DT40 TDP1 CPT 4% and HT1080 IDH1KD tx 0.82µM*.
For CC1=CC(=C2C(=O)NC(=O)NC2=O)C=C(C(F)(F)F)N1Cc1ccccc1 the results were DT40 TDP1 no CPT 18µM*, IL-1B inflam inh 10, HT1080-NT tox inconclusive, 12-LOX inh -20%, DT40 TDP1 CPT inconclusive and HT1080 IDH1KD tx inconclusive.
Screening O=C(Cc1cccc(F)c1)N1CCN2CCS(=O)(=O)N(C3CC3)C(=O)C2C1 (stereo not drawn) returned 12-LOX inh 36%.
For COc1ccc(OC(=O)N(C)C[C@H]2OCc3cnnn3CCCC(=O)N([C@H](C)CO)C[C@@H]2C)cc1 the results were DT40 TDP1 no CPT -5%, IL-1B inflam inh 12, HT1080-NT tox 2%, 12-LOX inh -8%, DT40 TDP1 CPT 4% and HT1080 IDH1KD tx 5%.
`C[C@H]1O[C@@H](OC2CC[C@]3(C=O)[C@H]4CC[C@]5(C)[C@@H](C6=CC(=O)OC6)CC[C@]5(O)[C@@H]4CC[C@]3(O)C2)CC2OC(C)(C)OC21` (stereo partly drawn) gave DT40 TDP1 no CPT 1µM*, IL-1B inflam inh -93*, HT1080-NT tox 0.18µM*, 12-LOX inh 129%, DT40 TDP1 CPT 1.8µM* and HT1080 IDH1KD tx 0.1µM*.
Screening CCOCN(C(=O)CCl)c1c(C)cccc1CC returned DT40 TDP1 no CPT inconclusive, IL-1B inflam inh -60*, HT1080-NT tox -5%, 12-LOX inh inconclusive, DT40 TDP1 CPT inconclusive and HT1080 IDH1KD tx 4%.
Cc1cc(C)cc(C(=O)N2CCC3(CC2)c2nccn2-c2ccccc2CN3C)c1 was read as 12-LOX inh 8%.
CCCCc1ccc(NC(=O)c2ccc3c(c2)CCN3S(=O)(=O)CC)cc1 was read as DT40 TDP1 no CPT 3.7µM*, 12-LOX inh -28% and DT40 TDP1 CPT 7.3µM*.
`COc1cccc(-c2nc(CS(=O)CC(=O)N3CCC4(CC3)OCCO4)c(C)o2)c1` (stereo not drawn) gave DT40 TDP1 no CPT 3%, IL-1B inflam inh 11, HT1080-NT tox 2%, 12-LOX inh -1%, DT40 TDP1 CPT -5% and HT1080 IDH1KD tx 0%.
For CN(CC1COc2ccccc2O1)c1nc(-c2cccnc2)nc2ccccc12 (stereo not drawn) the results were DT40 TDP1 no CPT 23µM*, IL-1B inflam inh inconclusive, HT1080-NT tox -15%, 12-LOX inh 0%, DT40 TDP1 CPT 21µM* and HT1080 IDH1KD tx -3%.
C[C@]12CC[C@H]3[C@@H](CC[C@]4(O)C[C@@H](O)CC[C@]34C=O)[C@@]1(O)CC[C@@H]2C1=CC(=O)OC1 was read as DT40 TDP1 no CPT 5.2µM*, IL-1B inflam inh -67*, HT1080-NT tox 1.2µM*, 12-LOX inh 6%, DT40 TDP1 CPT 7.3µM* and HT1080 IDH1KD tx 0.65µM*.
Screening CCCCCNc1c(C(=O)OCC)c(=O)[nH]c2ccccc12 returned DT40 TDP1 no CPT 13µM*, IL-1B inflam inh 1, HT1080-NT tox -10%, 12-LOX inh 0%, DT40 TDP1 CPT inconclusive and HT1080 IDH1KD tx -14%.
For CC1CN(c2ccccc2)NC1=O (stereo not drawn) the results were DT40 TDP1 no CPT inconclusive, IL-1B inflam inh 8, HT1080-NT tox -1%, 12-LOX inh 28µM*, DT40 TDP1 CPT 13µM* and HT1080 IDH1KD tx -1%.
COc1ccc(NC(=S)NC(NC(=O)CF)C(Cl)(Cl)Cl)cc1[N+](=O)[O-] (stereo not drawn) was read as DT40 TDP1 no CPT 4%, IL-1B inflam inh -15, HT1080-NT tox -6%, 12-LOX inh inconclusive, DT40 TDP1 CPT 4% and HT1080 IDH1KD tx 0%.
Screening O=C1NCCOC(=O)[C@@H](Cc2ccc(F)cc2)CC/C=C/C[C@@H]1CC(=O)N(CCO)Cc1ccccc1 returned DT40 TDP1 no CPT 23µM*, IL-1B inflam inh 2, HT1080-NT tox 0%, 12-LOX inh -1%, DT40 TDP1 CPT 21µM* and HT1080 IDH1KD tx 12%.
For CC1=C(C)[N+](=O)C2CCCCC2N1[O-] (stereo not drawn) the results were DT40 TDP1 no CPT 5%, IL-1B inflam inh -9, HT1080-NT tox 4%, 12-LOX inh 6%, DT40 TDP1 CPT inconclusive and HT1080 IDH1KD tx 4%.
For Clc1ccc(C(Cn2ccnc2)OCc2csc3c(Cl)cccc23)c(Cl)c1 (stereo not drawn) the results were DT40 TDP1 no CPT 13µM*, IL-1B inflam inh -78*, HT1080-NT tox inconclusive, 12-LOX inh -24%, DT40 TDP1 CPT 23µM* and HT1080 IDH1KD tx 21µM*.
For CN1C2CCC1CC(OC(=O)c1ccc(Cl)cc1)C2 (stereo not drawn) the results were DT40 TDP1 no CPT inconclusive, IL-1B inflam inh -8, HT1080-NT tox -12%, 12-LOX inh 0%, DT40 TDP1 CPT inconclusive and HT1080 IDH1KD tx -2%.
CCSc1nc2n(n1)C(c1ccc(Cl)cc1Cl)C(C(=O)Nc1ccccc1C)=C(C)N2 (stereo not drawn) was read as DT40 TDP1 no CPT 13µM*, 12-LOX inh -11% and DT40 TDP1 CPT 18µM*.
For CC1=CC(=C2C(=O)NC(=S)NC2=O)C=C(C(F)(F)F)N1Cc1ccccc1 the results were DT40 TDP1 no CPT 1.6µM*, IL-1B inflam inh 32, HT1080-NT tox 1.8µM*, 12-LOX inh inconclusive, DT40 TDP1 CPT 1.6µM* and HT1080 IDH1KD tx 1.6µM*.
O=C(CC1CCCC1)N1[C@H]2CC[C@@H]1c1cnc(-c3ccc(F)cc3)nc1C2 was read as 12-LOX inh 9%.
`CC(=O)OCC12CC(OC(=O)CC(C)C)C(C)=CC1OC1C(O)C(OC(C)=O)C2(C)C12CO2` (stereo not drawn) gave DT40 TDP1 no CPT 0.023µM*, IL-1B inflam inh -83*, HT1080-NT tox 0.26µM*, 12-LOX inh 11% and DT40 TDP1 CPT 0.023µM*.
